PubChem BioAssay (Tox21)
Records with an inconclusive call do not appear. A call without a number means that no potency is given here. Active and inactive are the calls of the source. Unless noted, calls come from the whole dose curve.

How the values were obtained:
[1] = qHTS assay to identify small molecule antagonists of the estrogen receptor beta (ER-beta) signaling pathway - cell viability counter screen (AID 1259382; active = well fitted curve in the direction sought with a large enough effect in the repeat runs; an effect the other way counts as inactive or inconclusive;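 note: HEK293T cells carrying ER-beta-UAS-bla reporter stimulated with estradiol; series mostly up to about 92 µM; nearly all actives have a fitted effect of over 55% in size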)
Summary of the method: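 Readout: luminescence, CellTiter-Glo, same wells as bla assay. System: ER-beta-UAS-bla GripTite HEK293T, 2% charcoal-stripped FBS. Exposure: compounds plus 1nM 17-beta-estradiol, 16 hr, 37C.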

[2] = target: Estrogen receptor (Homo sapiens) (UniProt P03372); test: qHTS assay to identify small molecule agonists of the estrogen receptor alpha (ER-alpha) signaling pathway in the presence of an antagonist (AID 1259383); note: nearly all actives have a fitted effect of over 15% in size; note: potency is the fitted concentration of half-maximal effect
Summary of the method: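 Quantitative HTS confirmation: compounds titrated at 15 concentrations onto estrogen-deprived VM7Luc4E2 cells carrying a four-ERE luciferase construct, with ICI-182,780 present at 10.0nM final. Signal is luminescence after 22hr exposure.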

[3] = qHTS assay to identify small molecule agonists or antagonists of the thyroid stimulating hormone receptor (TSHR) signaling pathway - wild type cell line counter screen (AID 1259384)
Summary of the method: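 Counter screen in untransfected Hek293: compounds (15-point titration, triplicate) plus phosphodiesterase inhibitor Ro20-1724 added after 18 h plating; 30 min RT. Intracellular cAMP via competitive d2/cryptate immunoassay, 1 h incubation.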

[4] = target: Thyrotropin receptor (Homo sapiens) (UniProt P16473); test: qHTS assay to identify small molecule antagonists of the thyroid stimulating hormone receptor (TSHR) signaling pathway (AID 1259385); note: nearly all actives have a fitted effect of over 20% in size; note: potency is the fitted concentration of half-maximal effect
Summary of the method: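 Antagonist mode: compound-treated TSHR-expressing HEK293 cells were stimulated with 1.5 ng/mL TSH (final) in presence of Ro20-1724 for 30 min at RT. HTRF cAMP detection after 1 h; each compound tested at 15 concentrations, triplicate.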

[5] = qHTS assay to identify small molecule agonists of the estrogen receptor alpha (ER-alpha) signaling pathway in the presence of an antagonist - cell viability counter screen (AID 1259386; active = well fitted curve in the direction sought with a large enough effect in the repeat runs; an effect the other way counts as inactive or inconclusive;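 note: series mostly up to about 92 µM; cells exposed to compounds for 22 h at 37 °C before the viability read; nearly all actives have a fitted effect of over 30% in size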)
Summary of the method: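 The test measures whether compounds kill ER-alpha reporter cells (VM7Luc4E2) under antagonist co-treatment (ICI-182,780, 10.0nM). Fluorescence from CellTiter-Fluor is read after a 22hr exposure.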

[6] = target: Progesterone receptor (Homo sapiens) (UniProt P06401); test: qHTS assay to identify small molecule agonists of the progesterone receptor (PR) signaling pathway (AID 1346784); note: nearly all actives have a fitted effect of over 30% in size
Summary of the method: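 Reporter assay, GripTite PR-UAS-bla HEK 293T cells: 16 hr exposure to DMSO-dissolved compounds at 37C, 5% CO2, in steroid-depleted (2% charcoal-stripped FBS) medium; beta-lactamase measured by FRET fluorescence.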

[7] = qHTS assay to identify small molecule antagonists of the progesterone receptor (PR) signaling pathway - cell viability counter screen (AID 1346798; active = well fitted curve in the direction sought with a large enough effect in the repeat runs; an effect the other way counts as inactive or inconclusive; note: series mostly up to about 92 µM; nearly all actives have a fitted effect of over 50% in size)
Summary of the method: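 In the same plates used for the beta-lactamase readout, cell viability of compound- and R5020-treated PR-UAS-bla HEK293T cells (16 hr, 37C) was assessed by CellTiter-Glo luminescence.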

[8] = target: Androgen receptor (Homo sapiens) (UniProt P10275); test: qHTS assay to identify small molecule agonists of the androgen receptor (AR) signaling pathway in the presence of an antagonist (AID 1259381); note: potency is the fitted concentration of half-maximal effect; nearly all actives have a fitted effect of over 15% in size
Summary of the method: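 Luminescent ONE-Glo read, 30min at room temperature, follows 16hr compound exposure (15 concentrations) of MDA-kb2 cells at 37C, 0% CO2, with nilutamide added at 3.0uM final.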

[9] = target: Progesterone receptor (Homo sapiens) (UniProt P06401); test: qHTS assay to identify small molecule antagonists of the progesterone receptor (PR) signaling pathway (AID 1346795; active = well fitted inhibition curve with a large enough effect in the signal ratio in the repeat runs, not every such curve was filed as active; the % refers to the signal ratio; note: potency is the fitted concentration of half-maximal effect)
Summary of the method: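 Stimulus R5020 at 1 nM final; cells HEK293T PR-UAS-bla; medium with 2% charcoal-stripped FBS; compound exposure 16 hr at 37C, 5% CO2; detection by FRET beta-lactamase substrate, 2 hr, room temperature.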

Sequence of Thyrotropin receptor (Homo sapiens) (P16473 whole entry, looked up): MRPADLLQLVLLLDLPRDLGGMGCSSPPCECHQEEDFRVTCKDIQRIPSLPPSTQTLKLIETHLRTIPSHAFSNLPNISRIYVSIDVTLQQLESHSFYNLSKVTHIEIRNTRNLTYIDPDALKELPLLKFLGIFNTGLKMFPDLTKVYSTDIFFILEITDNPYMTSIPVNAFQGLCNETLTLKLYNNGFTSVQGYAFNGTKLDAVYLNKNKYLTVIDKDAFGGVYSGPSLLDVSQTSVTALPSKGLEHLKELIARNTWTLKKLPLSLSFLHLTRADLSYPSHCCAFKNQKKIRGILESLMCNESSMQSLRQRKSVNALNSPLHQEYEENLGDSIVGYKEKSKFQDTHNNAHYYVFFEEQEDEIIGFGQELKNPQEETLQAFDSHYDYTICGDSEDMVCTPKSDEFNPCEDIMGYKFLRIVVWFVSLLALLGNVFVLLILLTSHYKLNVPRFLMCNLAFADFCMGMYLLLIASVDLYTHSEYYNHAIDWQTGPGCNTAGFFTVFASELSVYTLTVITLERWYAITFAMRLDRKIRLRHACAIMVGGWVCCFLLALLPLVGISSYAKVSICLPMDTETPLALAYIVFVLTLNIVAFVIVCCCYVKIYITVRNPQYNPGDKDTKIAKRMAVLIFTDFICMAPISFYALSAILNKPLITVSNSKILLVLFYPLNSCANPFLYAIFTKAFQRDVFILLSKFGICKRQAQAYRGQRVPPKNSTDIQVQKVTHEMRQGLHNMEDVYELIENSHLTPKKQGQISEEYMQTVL
Sequence of Progesterone receptor (Homo sapiens) (P06401 whole entry, looked up): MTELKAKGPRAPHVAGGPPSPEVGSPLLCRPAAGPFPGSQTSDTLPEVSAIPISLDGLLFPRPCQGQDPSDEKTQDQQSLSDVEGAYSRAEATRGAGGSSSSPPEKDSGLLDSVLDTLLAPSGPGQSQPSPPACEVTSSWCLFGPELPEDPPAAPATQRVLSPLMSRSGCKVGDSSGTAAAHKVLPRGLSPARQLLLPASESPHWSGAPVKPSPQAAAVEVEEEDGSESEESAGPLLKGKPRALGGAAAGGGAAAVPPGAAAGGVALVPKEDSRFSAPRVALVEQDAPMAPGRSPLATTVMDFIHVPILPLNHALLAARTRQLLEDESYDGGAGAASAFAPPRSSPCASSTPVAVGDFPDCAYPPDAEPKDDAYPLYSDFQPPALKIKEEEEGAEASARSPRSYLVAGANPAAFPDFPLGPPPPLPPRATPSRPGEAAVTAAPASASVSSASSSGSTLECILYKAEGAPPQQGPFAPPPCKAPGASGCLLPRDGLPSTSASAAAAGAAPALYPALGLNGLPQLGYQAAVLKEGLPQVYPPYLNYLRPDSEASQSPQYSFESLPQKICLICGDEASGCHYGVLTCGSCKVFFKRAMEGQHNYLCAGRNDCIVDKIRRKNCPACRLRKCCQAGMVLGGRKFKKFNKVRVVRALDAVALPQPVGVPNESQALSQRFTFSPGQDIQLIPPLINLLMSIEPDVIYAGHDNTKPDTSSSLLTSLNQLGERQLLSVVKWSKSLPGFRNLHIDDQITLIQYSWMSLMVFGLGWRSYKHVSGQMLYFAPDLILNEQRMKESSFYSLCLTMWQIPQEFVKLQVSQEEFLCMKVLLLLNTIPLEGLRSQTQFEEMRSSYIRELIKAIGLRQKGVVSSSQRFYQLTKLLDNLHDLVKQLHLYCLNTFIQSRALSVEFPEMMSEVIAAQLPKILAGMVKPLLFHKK
Sequence of Estrogen receptor (Homo sapiens) (P03372 whole entry, looked up): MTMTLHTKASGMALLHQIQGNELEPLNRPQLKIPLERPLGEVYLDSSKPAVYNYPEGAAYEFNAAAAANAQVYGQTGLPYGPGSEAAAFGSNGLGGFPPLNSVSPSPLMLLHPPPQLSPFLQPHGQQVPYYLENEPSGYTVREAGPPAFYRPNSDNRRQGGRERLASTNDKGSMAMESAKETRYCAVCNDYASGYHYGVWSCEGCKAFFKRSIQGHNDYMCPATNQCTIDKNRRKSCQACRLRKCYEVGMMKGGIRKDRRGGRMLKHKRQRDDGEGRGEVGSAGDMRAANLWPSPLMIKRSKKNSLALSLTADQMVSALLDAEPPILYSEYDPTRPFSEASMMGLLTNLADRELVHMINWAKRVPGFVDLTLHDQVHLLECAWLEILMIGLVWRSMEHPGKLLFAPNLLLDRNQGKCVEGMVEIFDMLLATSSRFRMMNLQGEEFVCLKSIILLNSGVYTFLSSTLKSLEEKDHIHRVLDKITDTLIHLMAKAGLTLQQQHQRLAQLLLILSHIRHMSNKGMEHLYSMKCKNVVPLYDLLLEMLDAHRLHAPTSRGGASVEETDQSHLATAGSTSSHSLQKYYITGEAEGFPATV
Sequence of Androgen receptor (Homo sapiens) (P10275 whole entry, looked up): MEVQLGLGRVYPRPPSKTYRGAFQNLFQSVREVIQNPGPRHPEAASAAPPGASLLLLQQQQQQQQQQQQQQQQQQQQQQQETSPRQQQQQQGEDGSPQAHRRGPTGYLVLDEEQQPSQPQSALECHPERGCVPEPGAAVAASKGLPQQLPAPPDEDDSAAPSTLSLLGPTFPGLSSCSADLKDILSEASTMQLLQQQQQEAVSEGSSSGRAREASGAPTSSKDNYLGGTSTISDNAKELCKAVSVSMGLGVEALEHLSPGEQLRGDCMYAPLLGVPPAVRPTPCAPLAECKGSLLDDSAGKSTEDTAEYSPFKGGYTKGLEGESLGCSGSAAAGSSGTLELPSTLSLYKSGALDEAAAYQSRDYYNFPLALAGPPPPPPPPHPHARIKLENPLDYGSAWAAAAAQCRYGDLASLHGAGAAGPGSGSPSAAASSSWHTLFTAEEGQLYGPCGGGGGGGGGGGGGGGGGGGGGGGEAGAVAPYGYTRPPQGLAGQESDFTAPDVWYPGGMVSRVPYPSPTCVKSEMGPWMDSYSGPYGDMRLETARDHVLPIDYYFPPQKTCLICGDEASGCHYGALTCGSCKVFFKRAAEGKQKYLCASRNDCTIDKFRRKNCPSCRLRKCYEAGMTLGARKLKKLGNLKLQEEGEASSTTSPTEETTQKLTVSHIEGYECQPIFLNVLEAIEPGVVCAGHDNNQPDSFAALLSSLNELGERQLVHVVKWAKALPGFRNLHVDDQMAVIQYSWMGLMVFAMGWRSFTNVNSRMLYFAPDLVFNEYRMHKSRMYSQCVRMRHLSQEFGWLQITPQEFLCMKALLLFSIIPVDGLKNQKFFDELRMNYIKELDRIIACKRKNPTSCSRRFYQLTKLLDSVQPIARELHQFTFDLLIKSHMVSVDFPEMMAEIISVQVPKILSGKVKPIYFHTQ

With O=C(N[C@H](CO)[C@H](O)c1ccc([N+](=O)[O-])cc1)C(Cl)Cl the Potency [1] was “inactive”, the Potency [2] was “inactive” and the Potency [3] was “inactive”. The Potency [4] was “inactive”, the Potency [5] was “inactive” and the outcome [6] was “inactive”.

For C/C(=C\c1ccc(C(=O)O)cc1)c1ccc2c(c1)C(C)(C)CCC2(C)C, the Potency [2] was “inactive”, the Potency [3] was “inactive” and the Potency [4] was 29.8 µM (active). The Potency [5] was “inactive”, the outcome [6] was “inactive” and the Potency [7] was “inactive”.

For CCN(CC)c1ccc(C=O)c(O)c1, the Potency [8] was 43.3 µM (active), the Potency [1] was “inactive” and the Potency [2] was “inactive”. The Potency [3] was “inactive”, the Potency [4] was “inactive” and the Potency [5] was “inactive”. The outcome [6] was “inactive” and the Potency [7] was “inactive”.

In the case of CCCOC(=O)c1ccc(O)cc1, the Potency [2] is reported as 47.5 µM (active), the Potency [3] is reported as “inactive” and the outcome [6] is reported as “inactive”.

With CC(Cc1ccc(O)c(O)c1)C(C)Cc1ccc(O)c(O)c1 (stereo not given) the Potency [2] was “inactive”, the Potency [3] was “inactive” and the Potency [4] was “inactive”. The Potency [5] was “inactive”, the outcome [6] was “inactive” and the Potency [9] was 61.1 µM (active). For the same molecule, the Potency [7] was “inactive”.
